For 40 sequences, sensor-assay potency score (higher = more potent) results are on record in the OligoGym collection.
Further: reference of the scale not given here.

The first test deals with CDH2. As to the kind of experiment: pooled miR-30 sensor sort-seq; sequence = guide strand. The settings on record: shRNA.
TATTATCTCTTACATCATCTTC yielded a sensor-assay potency score (higher = more potent) of -0.354. ATAACTGTAACAGACACGGTTG: the sensor-assay potency score (higher = more potent) is -0.196.

Regarding TCACATTTGGTGATTCTCGGTC, the sensor-assay potency score (higher = more potent) is 0.353. Still for that read-out and setting: to TTTTGTCTTTTACTTATCGTTT belongs -0.959; to TTTGCTGCATATATCGATCTGG, 0.226. For the sequence TTTTTATCTCTATCAGACCTGA, the sensor-assay potency score (higher = more potent) was -0.29. The same measure, in the same setting: the result for TTCATAGTCAAACACTAACAGG reads -1.55. The same measure, in the same setting: to TAAGCTGAGCAAAATCACCATT belongs -0.593. Turning to TATTTCTTCAACTTCTGCTGAC, the sensor-assay potency score (higher = more potent) came out at 0.204. The sequence TTGCTGCATATATCGATCTGGG yielded a sensor-assay potency score (higher = more potent) of -0.846.

The target in another test is CDK9. The description is as above. The settings on record: shRNA.
TTTCTGTGGATGTAGTAGAGGC yielded a sensor-assay potency score (higher = more potent) of -0.227. TTCTTCAGAGCCACCTTCTGGC registered a sensor-assay potency score (higher = more potent) of 0.0361.

On to TTAGCAGCCTTCATGTCCCTAT, for which the sensor-assay potency score (higher = more potent) is -0.0117. Sequence TAGAAGCTGAAGGATCTTGATC showed a sensor-assay potency score (higher = more potent) of -0.488.

On to TTGATCTCCCGCAAGGCTGTAA, for which the sensor-assay potency score (higher = more potent) is -0.379. Consider TCGAACACCAGGTATATACTAC, for which the sensor-assay potency score (higher = more potent) is -0.813. As for TTGACCACATTCTCGTGTTTTA, the sensor-assay potency score (higher = more potent) was -0.499.

TTGAACACCTCCCCGAAGGTGC returned a sensor-assay potency score (higher = more potent) of -0.836. TTTTCCATCAGCACCTTCTTCA: the sensor-assay potency score (higher = more potent) is -0.28. In turn, AACTTGACCAAAACATTGCTCA showed a sensor-assay potency score (higher = more potent) of -0.141. In turn, TATACTACCCTTGCAGCGGTTA yielded a sensor-assay potency score (higher = more potent) of -0.622.

For the sequence TTTTAGAAGCTGAAGGATCTTG, the sensor-assay potency score (higher = more potent) is -0.461. Turning to TTGTCGATGAGGTCCAGTGCGT, the sensor-assay potency score (higher = more potent) was -0.728. On to TACCAGAGTGTCACCACACGGT, for which the sensor-assay potency score (higher = more potent) stood at 0.18. The sequence TATTTGGAAACTTCATCACAAA returned a sensor-assay potency score (higher = more potent) of -1.19. Sequence ATCTCTGCCATGATGCACCCAG came in with a sensor-assay potency score (higher = more potent) of -0.791. The same measure, in the same setting: to AAAACATTGCTCAACAGCCCAG belongs -1.38. The sequence TCAAGTTGACCACATTCTCGTG yielded a sensor-assay potency score (higher = more potent) of -0.846. TACTCGAACATGGACGTCAGGT returned a sensor-assay potency score (higher = more potent) of -0.285. TATATACTACCCTTGCAGCGGT gave a sensor-assay potency score (higher = more potent) of -0.627. The same measure, in the same setting: to TGAAGGATCTTGATCTCCCGCA belongs -0.0916. In turn, AAGTACTCGAACATGGACGTCA returned a sensor-assay potency score (higher = more potent) of 0.37. As to ATTCTCGTGTTTTAGAAGCTGA, the sensor-assay potency score (higher = more potent) is 0.181. The sequence TCTCGTATTTGGAAACTTCATC showed a sensor-assay potency score (higher = more potent) of -1.02.

A further test addresses CDKL2. Described as above. The settings on record: shRNA.
For TTTAGTAACTTGATTTCTCGCA, the sensor-assay potency score (higher = more potent) was 0.263. Still for that read-out and setting: to TTTGTCATCGTCACTTTCTAAG belongs -0.977; to TAGTAACTTGATTTCTCGCATT, -0.927. As for TAGATAAAGAAACATTTCTGGC, the sensor-assay potency score (higher = more potent) is -0.719. For the sequence TTTCAGGCAACCTTACTCCAGC, the sensor-assay potency score (higher = more potent) was -0.594.

The sequence TACTTTTAACTGTAGTTCTTGG registered a sensor-assay potency score (higher = more potent) of -0.4.
